# Measurements from PubChem BioAssay.
# Active and inactive are the calls of the source.
# Tests used:
# [1] = A549 cell viability effects, profiling panel, calcein-AM fluorescence, 48 h, basal (AID 1162); settings: higher = more signal
# [2] = adipocyte viability effects, profiling panel, cell-based, 3T3-L1 adipocytes, calcein-AM fluorescence, 48 h, basal (AID 1163); settings: 3T3-L1 adipocytes viability, higher = more signal
# [3] = HepG2 cell viability effects, profiling panel, calcein-AM fluorescence, 48 h, basal (AID 1164); settings: higher = more signal
# [4] = MM1S cell viability effects, profiling panel, calcein-AM fluorescence, 48 h, basal (AID 1165); settings: higher = more signal;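 further: viability of MM1S multiple myeloma cells under basal unstimulated conditions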
# [5] = basal RPMI8226 viability, no added stimulus, profiling panel, cell-based, calcein-AM fluorescence, 48 h, PK04 Diversity Set (AID 1166); settings: RPMI8226 myeloma viability, higher = more signal;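 further: cells grown under basal conditions without added stimulus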
# [6] = basal HepG2 mitochondrial membrane potential changes, profiling panel, cell-based, JC-1 fluorescence, 24 h, 100 nL compound (AID 1167); settings: higher = more signal
# [7] = basal 3T3-L1 adipocyte mitochondrial potential changes, profiling panel, cell-based, JC-1 fluorescence, 3T3-L1 adipocytes, 24 h, 100 nL compound (AID 1168); settings: JC-1 mitochondrial fluorescence, higher = more signal, called active from +8 up or from −8 down
# [8] = basal RPMI8226 mitochondrial membrane potential changes, profiling panel, cell-based, JC-1 fluorescence, 24 h, 100 nL compound (AID 1169); settings: RPMI8226 myeloma, JC-1 mitochondrial potential fluorescence, higher = more signal
# [9] = basal MM1S mitochondrial membrane potential changes, profiling panel, cell-based, JC-1 fluorescence, 24 h, 100 nL compound (AID 1170); settings: higher = more signal
# [10] = A549 lung cancer cell viability effects, profiling panel, resazurin fluorescence, 24 h, PK04 Diversity Set (AID 1171); settings: higher = more signal, called active from +8 up or from −8 down
# Further: test concentration not given here.
SMILES,z-score [1],z-score [2],z-score [3],z-score [4],z-score [5],z-score [6],z-score [7],z-score [8],z-score [9],z-score [10]
CC(CCN1CCCc2nc(C)c(C)cc21)=NO[C@@H](C)c1cn([C@H](CO)Cc2ccccc2)nn1,1.11,-0.189,-0.136,0.33,0.049,0.38,0.733 (inactive),-0.0733,-0.762,-0.131 (inactive)
COC(OC)[C@@H](C)[C@H](OC)[C@@H](C)[C@H](OC)c1ccccc1,2.22,0.159,0.568,-0.569,0.692,0.348,-0.14 (inactive),0.404,1,-0.996 (inactive)
CC(C)[C@@H](OCc1ccccc1)[C@H](C)CON=C1[C@H]2CCn3c(=O)n(-c4ccccc4)c(=O)n3[C@H]2[C@H](O)[C@@H]2O[C@H]12,-0.27,-0.104,-1.31,-2.72,-2.22,-2.12,0.197 (inactive),-0.654,-0.375,-1 (inactive)
CCOC(=O)CCN1C(=O)[C@H]2[C@H]3[C@H](O)[C@H](O)CC(=NO[C@@H]4O[C@H](CO)[C@@H](O)[C@H](O)[C@H]4O)[C@@H]3CC[C@H]2C1=O,0.816,-0.0641,1.19,-0.269,0.238,-0.0782,-0.0421 (inactive),0.577,-1.45,-0.765 (inactive)
CCCNC(=O)OC[C@H]1O[C@H](CCON=C2c3cc(OC)ccc3O[C@H](c3cccc(OC)c3)[C@H]2O)C=C[C@@H]1Oc1ccc(OC)cc1,0.111,0.752,-0.0825,-0.187,-0.572,1.38,-1.49 (inactive),0.0694,-0.0229,0.409 (inactive)
CCOC(=O)[C@H](Cc1ccccc1)NC(=O)CCC1CC(OC(=O)NCc2ccc3c(c2)OCO3)CC2(CCCC(COC(=O)NCCOc3ccccc3)O2)O1 (stereo not given in full),-0.794,-0.317,0.184,0.322,0.0039,2.45,0.808 (inactive),-0.0508,-1.17,0.198 (inactive)
CCN1C(=O)[C@H]2[C@H]3[C@H](O)[C@H](O)CC(=NOCC=C(C)CCC=C(C)C)[C@@H]3CC[C@H]2C1=O,-0.0234,0.28,-0.196,-0.701,0.203,-0.731,-1.56 (inactive),-0.321,0.355,0.298 (inactive)
COC(=O)[C@H](C)NC(=O)CCC1CC(OC(=O)NCc2ccc3c(c2)OCO3)CC2(CCCC(COC(=O)NCCC(C)C)O2)O1 (stereo not given in full),-0.121,0.114,-1.19,-3.18,-2.13,-0.523,-0.452 (inactive),-0.253,0.177,0.442 (inactive)
COc1ccc(OC[C@@H]2CC3[C@@H](c4ccc(Br)cc4)[C@H](C)CC[C@H]3C(=O)O2)cc1 (stereo not given in full),0.228,0.0081,0.139,0.332,-0.204,-0.96,0.533 (inactive),0.196,0.0404,0.582 (inactive)
O=C1[C@H]2[C@H]3[C@H](O)[C@H](O)CC(=NO[C@@H]4O[C@H](CO)[C@@H](O)[C@H](O)[C@H]4O)[C@@H]3CC[C@H]2C(=O)N1c1cccc(Oc2ccccc2)c1,0.161,-0.45,-0.593,0.365,-0.815,-0.655,-0.349 (inactive),-0.277,-0.229,0.39 (inactive)
CC(C)=NOC[C@@H](O)[C@H]1O[C@@H]2OC(C)(C)O[C@@H]2[C@H]1O,0.112,-1.53,0.139,-0.112,-0.0588,-0.00334,-1.09 (inactive),-1.01,0.661,-0.871 (inactive)
C#CCCCON=C1[C@H]2CCn3c(=O)n(Cc4cc5c(cc4Cl)OCO5)c(=O)n3[C@H]2[C@H](O)[C@@H]2O[C@H]12,0.328,-0.237,0.484,-0.0822,0.644,-0.663,-1.1 (inactive),-0.123,0.00911,-0.188 (inactive)
CC(C)[C@@H](OCc1ccccc1)[C@H](C)C=NOC[C@@H](O)[C@H]1O[C@@H]2OC(C)(C)O[C@@H]2[C@H]1O,-0.205,-0.132,-0.292,0.592,0.322,-0.719,-1.58 (inactive),0.13,0.461,-0.665 (inactive)
CC1(C)O[C@H]2O[C@H]([C@H](O)CON=C3[C@H]4CCn5c(=O)n(-c6ccccc6)c(=O)n5[C@H]4[C@H](O)[C@@H]4O[C@H]34)[C@H](O)[C@H]2O1,-0.359,0.104,-0.0631,0.112,0.279,-0.494,-1.12 (inactive),0.438,0.223,0.065 (inactive)
CCCNC(=O)OC[C@H]1O[C@H](CCON=C2C[C@@H](O)[C@@H](O)[C@@H]3[C@@H]4C(=O)N(CC)C(=O)[C@@H]4CC[C@@H]23)C=C[C@@H]1Oc1ccc(OC)cc1,0.778,0.206,-0.652,-1.61,0.141,-1.18,-0.245 (inactive),0.195,-0.39,-0.454 (inactive)
